Reference: the supplement of paper PMC10849652
About 8,800 targets were measured; listed, in parts, are those with a hit and a random draw of the rest. About 0.5% of all pairs of compound and target were hits.

Legend:
Experiment in all cases: log2 fold change, soluble protein after heating vs DMSO (PISA); higher = thermal stabilisation; K562 lysate, 10 uM; active = over 0.2 and 3.5 SD of the protein, either way, in both replicates (recomputed)
[1] = compound: C#Cc1cccc(Nc2ncnc3cc(OCCOC)c(OCCOC)cc23)c1 [erlotinib]
How it was run: (§1)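 Pellets of K562 cells were dounce-homogenised in PBS pH 7.4 with 1 mM MgCl2, and the crude extract was held at 1 mg/mL protein for a 30 min treatment with 10 μM compound. Aliquots were heated for 3 min over 48°C-58°C and pooled before NP-40 was added to 0.5% at 4°C. The supernatant from 21,000xg for 90 min was quantified by TMTpro 16plex LC-MS/MS with channel sums equalised. Values are reported from duplicates as log-two fold change in thermal stability relative to solvent controls.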

[2] = compound: C/C(=N\NC(=O)C1=CC(=CC=C1)S(=O)(=O)N2CCOCC2)/C3=C(C=CC(=C3)Cl)O
How it was run: as §1

[3] = compound: C1=CC(=CC=C1C2=NC3=C(N2)C=C(C=C3)C(=O)N)OC4=CC=C(C=C4)Cl
How it was run: as §1

[4] = compound: C1=CC2=C(C=CC(=C2)/C=C\3/C(=O)NC(=NCC4=CC=CS4)S3)N=C1
How it was run: as §1

[5] = compound: C1=CC2=NC=CN=C2C=C1/C=C/3\C(=O)NC(=O)S3
How it was run: as §1

[6] = compound: C1=CC=C(C=C1)C2=NC(=C(N2)C3=CC=NC=C3)C4=CC(=C(C=C4)Cl)O
How it was run: as §1

[7] = compound: C1=CC=C2C(=C1)C3=NNC4=CC=CC(=C43)C2=O
How it was run: as §1

[8] = compound: C1CCN(C1)C(=O)NC2=CC=CC(=C2)NC3=NC=C(C(=N3)NCCC4=CN=CN4)Br
How it was run: as §1

[9] = compound: C1CN(CCC1(CC2=CC=C(C=C2)Cl)N)C3=NC=NC4=C3C=CN4
How it was run: as §1

[10] = compound: C1COCCN1CCN2C3=CC=CC=C3N=C2NC(=O)C4=CC(=CC=C4)[N+](=O)[O-] [IRAK-1-4 Inhibitor I]
How it was run: as §1

[11] = compound: C=CC(=O)N1CCC[C@@H](n2nc(-c3ccc(Oc4ccccc4)cc3)c3c(N)ncnc32)C1 [ibrutinib]
How it was run: as §1

[12] = compound: CC(=O)c1cnc2ccc(-c3cc(Cl)c(O)c(Cl)c3)nc2c1N[C@H]1CC[C@H](CN(C)C)CC1
How it was run: as §1

[13] = compound: CC(C)(C)Cn1c(N)nc2ccc(-c3[nH]c(C(C)(C)C)nc3-c3ccc(F)cc3)nc21 [ralimetinib]
How it was run: as §1

[14] = compound: CC(C)(O)CC(=O)NCCn1ccc2ncnc(Nc3ccc(Oc4cccc(C(F)(F)F)c4)c(Cl)c3)c21
How it was run: as §1

[15] = compound: CC(C)C1=C2N=C(C=C(N2N=C1)NCC3=CC=CC=C3)NCCCCCCN
How it was run: as §1

[16] = compound: CC1=C(C(CC(=O)N1)C2=CC=C(C=C2)C(F)(F)F)C(=O)NC3=C(C=C4C(=C3)C=NN4)F
How it was run: as §1

[17] = compound: CC1=C(C2=C(C=C1)C(=O)C3=CC=CC=C3N2CCCN)C
How it was run: as §1

[18] = compound: CC1=C(C=C(C=C1)NC(=O)C2=CC(=CC=C2)C(C)(C)C#N)NC3=CC4=C(C=C3)N=CN(C4=O)C
How it was run: as §1

[19] = compound: CC1=C(C=C(C=C1)NC(=O)C2=CC(=CC=C2)N(C)C)NC(=O)C3=CC=C(C=C3)O
How it was run: as §1

[20] = compound: CC1=CC=C(C=C1)SC2=C3C=C(SC3=CN=C2)C(=O)N
How it was run: as §1

Measured: log2 fold change

COQ8A (UniProt Q8NI60)
Chain of UniProt Q8NI60 (Q8NI60 whole entry, looked up): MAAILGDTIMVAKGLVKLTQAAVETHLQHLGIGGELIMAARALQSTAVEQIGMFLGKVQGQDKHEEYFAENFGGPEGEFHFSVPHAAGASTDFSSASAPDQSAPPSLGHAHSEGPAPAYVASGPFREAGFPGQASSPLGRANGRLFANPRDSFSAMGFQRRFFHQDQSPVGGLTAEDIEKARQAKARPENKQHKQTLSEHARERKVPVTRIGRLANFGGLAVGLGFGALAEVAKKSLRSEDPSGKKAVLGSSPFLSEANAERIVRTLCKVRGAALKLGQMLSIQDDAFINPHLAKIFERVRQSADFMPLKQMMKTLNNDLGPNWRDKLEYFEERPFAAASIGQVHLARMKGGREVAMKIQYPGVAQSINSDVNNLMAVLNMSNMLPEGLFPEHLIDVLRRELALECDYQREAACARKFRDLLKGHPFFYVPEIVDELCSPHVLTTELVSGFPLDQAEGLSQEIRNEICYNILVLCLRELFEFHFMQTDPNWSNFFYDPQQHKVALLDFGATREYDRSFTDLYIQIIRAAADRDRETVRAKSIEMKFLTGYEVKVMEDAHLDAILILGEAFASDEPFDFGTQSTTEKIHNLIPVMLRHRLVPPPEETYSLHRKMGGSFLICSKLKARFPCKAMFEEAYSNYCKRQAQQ
active: [12] 0.611
inactive: [1] 0.154 | [2] 0.014 | [3] -0.057 | [4] 0.008 | [5] -0.083 | [6] 0.029 | [7] 0.105 | [8] -0.01 | [9] 0.007 | [10] -0.034 | [11] -0.061 | [13] 0.143 | [14] 0.115 | [15] -0.009 | [16] -0.139 | [17] -0.074 | [18] -0.04 | [19] 0 | [20] -0.068

DHRS3 (UniProt O75911)
Chain of UniProt O75911 (O75911 whole entry, looked up): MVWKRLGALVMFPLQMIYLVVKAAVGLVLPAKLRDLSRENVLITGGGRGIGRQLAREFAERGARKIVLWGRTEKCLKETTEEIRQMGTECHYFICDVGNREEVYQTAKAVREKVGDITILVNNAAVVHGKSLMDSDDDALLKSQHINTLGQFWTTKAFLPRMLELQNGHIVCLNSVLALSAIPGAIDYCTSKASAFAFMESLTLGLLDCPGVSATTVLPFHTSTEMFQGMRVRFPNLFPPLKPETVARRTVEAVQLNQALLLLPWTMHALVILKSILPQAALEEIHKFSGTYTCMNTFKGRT
inactive: [1] 0.056 | [2] 0.08 | [3] 0.047 | [4] -0.008 | [5] -0.044 | [6] 0.03 | [7] -0.028 | [8] -0.007 | [9] 0.016 | [10] 0.046 | [11] 0.064 | [12] -0.07 | [13] 0.048 | [14] -0.023 | [15] 0.034 | [16] -0.001 | [17] -0.069 | [18] -0.015 | [19] -0.046 | [20] 0.045

DES (UniProt P17661)
Chain of UniProt P17661 (P17661 whole entry, looked up): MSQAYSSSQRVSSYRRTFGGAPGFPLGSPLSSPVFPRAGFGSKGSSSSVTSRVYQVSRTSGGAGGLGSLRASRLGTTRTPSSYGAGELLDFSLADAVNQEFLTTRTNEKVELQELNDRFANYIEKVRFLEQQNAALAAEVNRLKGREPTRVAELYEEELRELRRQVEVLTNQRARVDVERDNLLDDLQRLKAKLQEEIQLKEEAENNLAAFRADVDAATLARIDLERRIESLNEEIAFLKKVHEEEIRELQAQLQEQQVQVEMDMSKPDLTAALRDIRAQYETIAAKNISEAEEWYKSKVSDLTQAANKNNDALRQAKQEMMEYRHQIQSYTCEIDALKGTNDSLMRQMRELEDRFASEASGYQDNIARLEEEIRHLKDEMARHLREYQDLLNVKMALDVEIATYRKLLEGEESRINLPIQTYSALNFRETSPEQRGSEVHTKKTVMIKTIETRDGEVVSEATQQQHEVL
inactive: [1] 0.014 | [2] 0.012 | [3] 0.023 | [4] -0.074 | [5] -0.016 | [6] -0.026 | [7] -0.018 | [8] 0.048 | [9] 0.1 | [10] 0.09 | [11] 0.044 | [12] 0 | [13] 0.025 | [14] -0.16 | [15] -0.01 | [16] -0.026 | [17] -0.045 | [18] 0.057 | [19] -0.017 | [20] -0.057

CSTF2 (UniProt P33240)
Chain of UniProt P33240 (P33240 whole entry, looked up): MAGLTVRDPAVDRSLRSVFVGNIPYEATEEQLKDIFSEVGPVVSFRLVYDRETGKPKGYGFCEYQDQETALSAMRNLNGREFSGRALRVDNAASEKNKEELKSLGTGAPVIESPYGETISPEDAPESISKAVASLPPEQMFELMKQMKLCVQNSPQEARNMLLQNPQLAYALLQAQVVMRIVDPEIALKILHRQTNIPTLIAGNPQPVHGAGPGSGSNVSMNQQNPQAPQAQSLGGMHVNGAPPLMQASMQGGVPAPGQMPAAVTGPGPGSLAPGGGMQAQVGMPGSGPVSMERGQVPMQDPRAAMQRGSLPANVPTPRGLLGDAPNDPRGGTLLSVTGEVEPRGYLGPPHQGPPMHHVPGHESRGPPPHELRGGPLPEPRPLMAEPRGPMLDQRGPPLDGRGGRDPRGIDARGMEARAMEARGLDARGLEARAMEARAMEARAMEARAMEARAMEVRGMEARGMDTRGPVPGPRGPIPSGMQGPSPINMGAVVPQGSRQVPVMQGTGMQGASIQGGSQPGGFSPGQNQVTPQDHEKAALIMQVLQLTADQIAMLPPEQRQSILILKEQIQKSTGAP
inactive: [1] -0.036 | [2] -0.002 | [3] 0.048 | [4] -0.048 | [5] 0.044 | [6] 0.011 | [7] -0.04 | [8] 0.002 | [9] 0 | [10] 0.053 | [12] -0.001 | [13] 0.025 | [14] -0.033 | [15] -0.022 | [16] -0.033 | [17] -0.02 | [18] -0.011 | [19] 0.052 | [20] 0.011
active: [11] 0.244

CSTB (UniProt P04080)
Chain of UniProt P04080 (P04080 whole entry, looked up): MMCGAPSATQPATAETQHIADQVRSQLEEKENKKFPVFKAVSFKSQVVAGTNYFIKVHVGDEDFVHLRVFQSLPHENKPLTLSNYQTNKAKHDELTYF
inactive: [1] -0.024 | [2] 0.054 | [3] -0.016 | [4] 0.018 | [5] 0.004 | [6] -0.028 | [7] 0.031 | [8] -0.015 | [9] 0.031 | [10] 0.082 | [11] 0.017 | [12] -0.047 | [13] 0.03 | [14] -0.065 | [15] 0.019 | [16] -0.059 | [17] 0.037 | [18] 0.121 | [19] 0.009 | [20] 0.021

DPH5 isoform 5 (UniProt Q9H2P9)
Chain of UniProt Q9H2P9 (Q9H2P9 whole entry, looked up): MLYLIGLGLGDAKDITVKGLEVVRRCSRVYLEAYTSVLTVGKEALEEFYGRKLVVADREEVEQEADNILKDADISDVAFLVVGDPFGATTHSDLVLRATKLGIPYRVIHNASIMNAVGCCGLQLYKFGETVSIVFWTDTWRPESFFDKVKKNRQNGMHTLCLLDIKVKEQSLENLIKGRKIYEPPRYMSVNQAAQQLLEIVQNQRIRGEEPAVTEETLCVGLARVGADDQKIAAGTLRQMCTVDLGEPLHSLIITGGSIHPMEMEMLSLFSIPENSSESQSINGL
inactive: [1] 0.008 | [2] -0.028 | [3] -0.025 | [4] 0.066 | [5] -0.017 | [6] 0.074 | [7] 0.046 | [8] -0.027 | [9] 0.027 | [10] 0.009 | [11] 0.043 | [12] -0.027 | [13] -0.031 | [14] 0 | [15] 0.298 | [16] -0.034 | [17] -0.111 | [18] -0.007 | [19] -0.037 | [20] 0.04

DOK1 (UniProt Q99704)
Chain of UniProt Q99704 (Q99704 whole entry, looked up): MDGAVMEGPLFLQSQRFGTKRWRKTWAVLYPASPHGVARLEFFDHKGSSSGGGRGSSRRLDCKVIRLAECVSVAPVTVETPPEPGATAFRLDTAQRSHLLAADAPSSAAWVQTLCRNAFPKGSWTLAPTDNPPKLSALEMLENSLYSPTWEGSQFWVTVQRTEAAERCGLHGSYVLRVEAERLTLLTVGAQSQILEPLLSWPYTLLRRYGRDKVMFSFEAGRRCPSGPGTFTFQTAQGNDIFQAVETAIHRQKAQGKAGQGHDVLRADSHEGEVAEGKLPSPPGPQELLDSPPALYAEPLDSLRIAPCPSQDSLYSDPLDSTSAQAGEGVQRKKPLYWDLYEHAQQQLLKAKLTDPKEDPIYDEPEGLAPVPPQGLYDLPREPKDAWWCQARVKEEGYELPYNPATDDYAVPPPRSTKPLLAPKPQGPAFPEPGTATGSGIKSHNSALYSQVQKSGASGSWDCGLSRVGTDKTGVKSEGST
inactive: [1] -0.024 | [2] 0.051 | [3] 0.023 | [4] 0.015 | [5] 0.002 | [6] -0.041 | [7] -0.02 | [8] 0.021 | [9] 0.06 | [10] 0.021 | [11] 0.023 | [12] 0.01 | [13] 0.017 | [14] 0.014 | [15] -0.029 | [16] 0.137 | [17] 0.018 | [18] 0.017 | [19] 0.014 | [20] -0.135

DHCR7 (UniProt Q9UBM7)
Chain of UniProt Q9UBM7 (Q9UBM7 whole entry, looked up): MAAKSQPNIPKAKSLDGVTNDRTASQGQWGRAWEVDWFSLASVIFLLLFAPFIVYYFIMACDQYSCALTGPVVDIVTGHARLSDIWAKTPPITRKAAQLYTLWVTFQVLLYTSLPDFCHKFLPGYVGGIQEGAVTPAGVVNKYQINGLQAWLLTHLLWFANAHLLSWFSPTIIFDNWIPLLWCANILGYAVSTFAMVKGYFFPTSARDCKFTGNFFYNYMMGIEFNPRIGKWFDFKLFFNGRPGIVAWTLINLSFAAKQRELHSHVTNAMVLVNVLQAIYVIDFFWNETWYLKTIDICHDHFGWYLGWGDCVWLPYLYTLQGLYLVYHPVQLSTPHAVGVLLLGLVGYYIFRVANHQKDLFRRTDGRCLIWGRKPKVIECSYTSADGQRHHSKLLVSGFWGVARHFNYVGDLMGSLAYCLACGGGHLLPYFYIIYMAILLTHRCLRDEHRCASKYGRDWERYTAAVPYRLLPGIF
inactive: [1] -0.051 | [2] 0.081 | [3] -0.153 | [4] -0.016 | [5] 0.033 | [6] -0.024 | [7] -0.019 | [8] -0.058 | [9] 0.075 | [10] 0.007 | [11] -0.026 | [12] 0.016 | [13] 0.071 | [14] -0.042 | [15] -0.018 | [16] 0.01 | [17] -0.007 | [18] -0.017 | [19] -0.011 | [20] -0.002
